The source of these data is PubChem BioAssay AID777 (Sanford-Burnham Center for Chemical Genomics, 2007).

The whole screen tested about 96,000 compounds, of which about 19,000 (20%) were called active. Only a sample is shown. A number with no mark means an inactive call.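 How the source made its calls: active means blocking of liver enzyme CYP2C9 beyond about 50% at 5 µM (limit read from the data); inactive means the rest.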

In this test the target is Cytochrome P450 2C9 (Homo sapiens) (UniProt P11712). As to the kind of experiment: blockers of cytochrome P450 2C9 activity – biochemical, luminescence, ADME assay, primary screen (AID 777). The conditions noted are these: CYP2C9 Supersomes, luciferin-H conversion, at 5 µM, stronger effect = higher value.
Chain of Cytochrome P450 2C9 (Homo sapiens) (P11712 whole entry, looked up): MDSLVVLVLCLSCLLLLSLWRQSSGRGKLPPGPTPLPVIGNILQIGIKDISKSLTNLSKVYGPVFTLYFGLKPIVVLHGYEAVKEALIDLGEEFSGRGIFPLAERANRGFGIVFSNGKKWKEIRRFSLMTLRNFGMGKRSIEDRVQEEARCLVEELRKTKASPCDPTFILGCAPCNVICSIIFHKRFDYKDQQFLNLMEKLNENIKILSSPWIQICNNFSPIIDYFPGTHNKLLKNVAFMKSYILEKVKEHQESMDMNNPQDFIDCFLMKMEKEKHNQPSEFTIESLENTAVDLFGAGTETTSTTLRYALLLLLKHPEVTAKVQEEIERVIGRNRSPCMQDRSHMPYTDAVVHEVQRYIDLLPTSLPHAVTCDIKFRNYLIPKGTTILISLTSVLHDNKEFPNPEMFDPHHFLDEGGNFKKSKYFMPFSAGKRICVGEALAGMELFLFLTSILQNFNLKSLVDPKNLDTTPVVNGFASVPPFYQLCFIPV
What is called inhibition is the drop in the measured response relative to a control, in per cent. Turning to `O=C(c1cc(-c2ccc(O)cc2)on1)N1CCCc2ccccc21`, the inhibition is 55.3% (active). `COc1ccc(NC(=O)NC2CC3CCCC(C2)N3Cc2ccccc2)cc1` (configuration not stated): the inhibition is -6.4%. As to `CCOc1cccc(-c2nn3c(-c4ccccn4)nnc3s2)c1`, the inhibition is 23.2%. In the case of `O=C(CCN1C(=O)c2ccncc2C1=O)Nc1ccc2c(c1)OCCO2` it was -3.9%. In the case of `COc1ccc2c(c1OC)C(=O)c1ccccc1C2=O` it was 21.6%; in that of `COc1ccc(OCc2ccc(-c3nc4ccccc4c(=O)n3N)o2)cc1`, 45.5%. With `CCS(=O)(=O)n1nc(-c2ccc(OC)cc2)nc1SC` the figure was 42.2%.

With `CCc1nc2oc3ccccc3c(=O)c2c(=O)n1Cc1ccc(OC)cc1`, the inhibition was 6.4%. For `CC(=O)Nc1ccc(S(=O)(=O)N2CCN(CCCOc3cc(C)ccc3C)CC2)cc1`, the inhibition is 83.6% (active). In the case of `Cc1cc(C)c2c(n1)nn1c(-n3ccnc3)cc(C)nc21` it was -4.3%; in that of `C/C(Cl)=C\Cn1c(Nc2cccc(C)c2)nc2c1c(=O)n(C)c(=O)n2C`, -7.8%. As to `O=C(CSC1=NCCS1)Nc1nc(-c2ccccc2)cs1`, the inhibition was 60.8% (active). As for `CCOc1ccc(/C(O)=C2/C(=O)C(=O)N(Cc3cccnc3)C2c2ccc(N(C)C)cc2)c(C)c1` (configuration not stated), the inhibition was 20.8%. In the case of `c1ccc(COc2nsnc2N2CCOCC2)cc1` it was 30.3%; in that of `CCOC(=O)c1cnn(Cc2ccccc2Cl)c1N`, 22%; in that of `CCC(C)(C)n1nnnc1C(c1cccs1)N1CCN(Cc2ccccc2)CC1` (configuration not stated), 43.4%.

With `CCOc1ccc2nc(SC(CC)C(=O)Nc3cc(C)on3)sc2c1` (configuration not stated), the inhibition is -4.1%. With `COC(=O)c1ccc(NC(=O)CN(c2ccc(C)cc2)S(=O)(=O)c2c(C)n[nH]c2C)cc1` the figure was 91.4% (active); with `CSCc1cc(N(C)C)nc(SCc2ccc(Cl)cc2Cl)n1`, 56.7% (active); with `COc1ccc(S(=O)(=O)NC(CC(=O)NCc2ccccc2OC)c2ccco2)cc1` (configuration not stated), -43.6%. With `CS(=O)(=O)c1ccc2nc(NC(=O)CN3CCCCCC3)sc2c1` the figure was 25.1%.

With `CC(C)CC(=O)N=C1SC2CS(=O)(=O)CC2N1CCc1ccccc1` (configuration not stated), the inhibition is 7.8%. With `CCOC(=O)Cn1c(CN(Cc2ccccc2)Cc2ccccc2)nc2c1c(=O)[nH]c(=O)n2C` the figure was 48.8%; with `O=S(=O)(O)c1nc2ccccc2n1Cc1ccc(Cl)cc1Cl`, 74.7% (active). In the case of `Cc1cc(C)c(S(=O)(=O)N2C=CC(C(F)(F)F)=NCC2)c(C)c1` it was 13.2%; in that of `COc1cc(/C=N/NC(=O)Nc2ccccc2)ccc1OCCOc1ccccc1C`, 11.2%. In the case of `CCOC(=O)N1CCN(C(=O)c2ccc(CN(c3ccc(C)c(C)c3)S(C)(=O)=O)cc2)CC1` it was 71.2% (active); in that of `O=C1C(Cl)=C(N2CCOCC2)C(=O)N1c1ccccc1`, 5%; in that of `CC1=CC(C)(C)N(C(=O)CSc2nnc(-c3ccccc3)o2)c2ccc(C)cc21`, 11.9%. As for `CCCCCN1CC(O)=C(c2ccccc2)C1=N`, the inhibition was -11.3%. In the case of `COc1ccc(NC(=O)C(NC(C)=O)C(=O)NCc2ccccc2Cl)cc1` (configuration not stated) it was 37.2%; in that of `CCOC(=O)N1CCN(C(=O)CSc2ccc(Cl)cc2)CC1`, 42.4%. In the case of `COc1ccc2[nH]c(C)c(CCN(Cc3cccs3)C(=S)Nc3ccccc3OC)c2c1` it was 43.2%. With `Clc1ccc(-c2nnc(-c3ccccc3)nc2N2CCSCC2)cc1` the figure was 59.2% (active); with `O=C(/C(=N\O)n1cncn1)c1ccc(Br)cc1Br`, 34.9%; with `COc1ccc2c(c1)SC(C)CC2=O` (configuration not stated), 12.7%. Consider `Cc1nn(C)c(C)c1S(=O)(=O)N1CCc2ccccc21`, for which the inhibition was -33.4%. With `CC1CCCCC1NC(=O)CSc1nnc(N)s1` (configuration not stated) the figure was -16.3%; with `COc1ccccc1N1CCN(C(=O)c2ccc(S(=O)(=O)N3CCCCC3)cc2)CC1`, 45.8%; with `COc1ccc(CC(NC(C)=O)C(=O)NC2CCN(C(=O)Nc3ccc(C#N)cc3)CC2)cc1OC` (configuration not stated), 9.3%. In the case of `O=C(CCc1ccccc1)Nc1cccc(-c2nnc(-c3ccco3)o2)c1` it was 19.3%; in that of `O=C(/C=C/c1ccc(Cl)cc1Cl)NCc1ccco1`, -2.5%. Consider `Cc1c(NC(=O)/C=C/C(=O)O)cccc1[N+](=O)[O-]`, for which the inhibition is -2.8%.

For the compound `CC(Sc1nc2ccccc2c(=O)n1Cc1ccco1)C(=O)c1ccccc1` (configuration not stated), the inhibition is 88.2% (active). In the case of `COc1ccc(-c2noc(CN(C)S(=O)(=O)c3ccc(C)cc3)n2)cc1` it was 18.8%; in that of `C[C@H](NC(=O)OC(C)(C)C)c1nnc(SCC(N)=O)o1`, 30.9%; in that of `COc1ccc(C(=O)n2nc(-c3ccc(C)cc3)nc2N)cc1OC`, -9.5%. Consider `Cc1csc(=NC(=O)c2ccccc2)n1CCO`, for which the inhibition was 32.3%.

For `Cc1cccc(Cn2c(SCCO)nc3c2c(=O)n(C)c(=O)n3C)c1`, the inhibition is 54% (active). With `Cc1ccccc1CN1CCN(CC(=O)NCc2ccccn2)C1=O` the figure was -9.3%. In the case of `Cc1ccc(C(=O)NCC2CCCO2)o1` (configuration not stated) it was 2.8%; in that of `Cc1nnc(SCc2cc(=O)[nH]c(N3CCN(Cc4ccccc4)CC3)n2)s1`, 56.4% (active); in that of `COc1ccc(-c2csc(N3CCN(Cc4ccc5c(c4)OCO5)CC3)n2)cc1`, -14.4%. With `CN(C)c1ccnc2sc3c(=O)n(Cc4ccccc4)cnc3c12` the figure was 49.6%; with `O=C(Cc1ncc(C(F)(F)F)cc1Cl)Nc1cccc(Br)c1`, 24.9%.

In the case of `COc1ccc(N=Cc2c(O)[nH]c3ccccc23)cc1OC`, the inhibition is 2.9%. In the case of `CC1(C)CC(=O)C=C(NCc2ccncc2)C1` it was 7.3%. With `c1ccc(-c2nccc(-c3ccc(-n4cnc5ccccc54)cc3)n2)nc1` the figure was 22.6%; with `Cc1ccc(NC(=O)C(C)c2cccc(C(=O)c3ccccc3)c2)cc1` (configuration not stated), 57.9% (active). Turning to `COc1ccc(OCC(=O)OCCN(C)C)cc1`, the inhibition is -12.1%. In the case of `Cc1cccc(N2CCN(Cc3c(C)n(C)n(-c4ccccc4)c3=O)CC2)c1C`, the inhibition is -16.5%. With `COc1cc2ccccc2cc1C(=O)Nc1ccc(S(=O)(=O)Nc2cc(C)on2)cc1` the figure was 3.1%; with `CCOCCCNS(=O)(=O)Cc1ccccc1`, -1.6%; with `Cc1cc(C)cc(N(CC(=O)N2CC=C(c3ccccc3)CC2)S(=O)(=O)c2c(C)noc2C)c1`, 90.8% (active).

Consider `CC(C)c1cc(C(=O)O)n[nH]1`, for which the inhibition was 1.1%. With `Cc1c(-c2ccccc2)cn2c1-c1ccc(C)n1CC2` the figure was -10.8%. In the case of `CC1Cc2ccccc2N1C(=O)CSc1nnc(-c2ccc(S(=O)(=O)N3CCCCC3)cc2)o1` (configuration not stated) it was 31.7%. In the case of `O=C(CCCn1c(SCC(=O)c2ccc(F)cc2)nc2ccccc2c1=O)NCc1ccco1` it was 95% (active). For `CCOc1ccc(Nc2nc(Cc3nnc(SCC(=O)NC4CCCC4)n3C)cs2)cc1`, the inhibition was 65.6% (active). In the case of `CCSc1nc(=S)n(CC)c(C)c1C(C)=O` it was -26.9%.

For `CN(CCC#N)c1ncnc2scc(-c3ccccc3)c12`, the inhibition was 19.4%. In the case of `COc1ccc(-c2csc3nc(-c4ccccc4F)oc(=O)c23)cc1OC`, the inhibition is -1.8%. With `Cc1cc(C(C)(C)C)oc1C(=O)N(CC(=O)NC1CCCC1)Cc1ccc(Cl)cc1` the figure was -11.5%; with `CCOC(=O)N1CCN(CC(=O)c2c(C)[nH]c3ccccc23)CC1`, -60.1%; with `Cc1ccc(S(=O)(=O)C(C#N)c2nc3ccccc3nc2N2CCCC2)cc1C` (configuration not stated), 93.4% (active). In the case of `CCOC(=O)CSc1ncc(-c2cccc(Cl)c2)cn1` it was 14.2%. With `N#C/C(=C1\CCCN1)c1nc(-c2ccccc2)cs1` the figure was 40.4%; with `CC1(C)CC(=O)C=C(NCCN2CCNCC2)C1`, -8.1%.

For `COc1ccc(C2=Nc3cc(C)ccc3OC2)cc1`, the inhibition was 19.1%.

In the case of `O=C(O)CSCc1ccc(C(=O)O)o1`, the inhibition is 13.1%. For the compound `Cc1nc(NC2=NC(C(=O)Nc3ccc(Cl)cc3)CC(=O)N2)nc2ccccc12` (configuration not stated), the inhibition was 1.6%. In the case of `COc1ccc(C2CC(=O)Nc3cc(C)c(C)cc32)c(OC)c1OC` (configuration not stated) it was 57% (active).

In the case of `O=C(Nc1nnc(-c2ccc(Cl)cc2)o1)c1ccccc1Br`, the inhibition is 26%. As to `COc1ccc(CCNC(=O)CN2CCC(n3nnc4cc(F)ccc43)CC2)cc1OC`, the inhibition is 28.1%.

Turning to `O=C(CSc1n[nH]c(-c2cccnc2)n1)Nc1ccnc2ccccc12`, the inhibition is 91.5% (active).

As for `COc1ccc(N2CCN(C(=O)CSc3nc4cc(OC)c(OC)cc4cc3C#N)CC2)cc1`, the inhibition is 26.1%. In the case of `COc1ccc2occ(C(=O)c3ccc(N=C(C)N(C)C)cc3)c2c1` it was -17.7%; in that of `O=C(NC(C(=O)NCCN1CCOCC1)C12CC3CC(CC(C3)C1)C2)C1CCCCC1` (configuration not stated), 18.3%. With `CCOC(=O)c1c(C)[nH]c(C(=O)NCc2ccccc2OC)c1C` the figure was 78.3% (active); with `CCOCCCNC(=O)C(NC(=O)c1ccc(=O)[nH]c1)c1ccc(C)cc1` (configuration not stated), 16.2%; with `CC1Cc2cc(/C(O)=C3\C(=O)C(=O)N(CCN4CCOCC4)C3c3ccccc3F)ccc2O1` (configuration not stated), 0.8%. In the case of `Cc1c(C(=O)OCC(=O)N(CCC#N)c2ccccc2)oc2c1ccc1ccccc12` it was -74.8%; in that of `COc1ccc(N(CC(=O)N/N=C/c2cccs2)S(=O)(=O)c2ccc(OC)c(OC)c2)cc1`, 44.2%. As for `COc1ccc(NC(=O)Cn2c(=O)n(Cc3ccco3)c(=O)c3ccccc32)cc1`, the inhibition is 17.1%. Consider `Cc1nn(C)c(Oc2ccccc2)c1CCNS(=O)(=O)c1ccc(F)cc1`, for which the inhibition was 49.8%.

With `CCC(=O)c1ccc(OCC(O)CN2C(=O)NC(C)(C)C2=O)cc1` (configuration not stated), the inhibition is 0.4%. In the case of `CCc1c(C)c2c(C)[nH]nc2oc1=O` it was -66%; in that of `O=C(Nc1cccc(C(=O)N2CCCC2)c1)c1ccccc1`, 31.3%; in that of `Cn1c(CNc2nc(-c3ccccc3)cs2)nnc1SCC(=O)c1ccccc1`, 65.7% (active). In the case of `O=C(Cc1ccc(S(=O)(=O)N2CCCC2)s1)NC1CCCCCC1` it was 35.1%. On to `CC(c1ccccn1)N(CCN(C)C)C(=S)Nc1ccccc1F` (configuration not stated), for which the inhibition was -1.3%. Take `COCCOC(=O)c1sc(=S)n(CCOC)c1N`: the inhibition is 1%.
